Screening results: PubChem, National Center for Advancing Translational Sciences (NCATS)
The sample as a whole holds a higher share of hits than the screen did.
VDR inhibitor – inhibitors of human vitamin D receptor; P11473; VDR-SRC2-3 peptide fluorescence polarization, 2 h; Potency, µM, for the others: max response, negative = inhibition, most hits filed as inhibitors; 400,000 tested, 0.93% active; AID 504847; further: on the % scale 0 is the no-effect control and ±100 the full control effect
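Signal is fluorescence polarization, reporting how far test compounds block the interaction of VDR with the SRC2-3 coregulator peptide after a 2 h room-temperature incubation.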
Sfp inh – blocks B. subtilis Sfp PPTase activity | Q9F4F7 | Biochemical Sfp PPTase activity, qHTS | Potency, µM, without a hit: largest response in the series, negative = inhibition, usual class: inhibitors | 310,000 tested, 3.5% active | AID 1490;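 further: the enzyme is Sfp with the accession as filed and its product quenches rhodamine fluorescence; 0% = enzyme reaction without inhibitor and -100% = no enzyme wells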
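Reaction rates are the 30-min fluorescence difference (ex 525, em 598 nm) in wells containing 15 nM Sfp, 5 uM rhodamine-CoA and 12.5 uM BHQ-2-YbbR at pH 7.6 with 10 mM MgCl2.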
G9a inh – G9a (human) methyltransferase inhibition; Q96KQ7; G9a H3K9 monomethylation, AlphaScreen, 2 h; Potency, µM (titrated, usually from 102 µM), for the others: at the top dose activity, negative = inhibition, usual class: inhibitors; 350,000 tested, 8.8% active; further: on the % scale 0 is the no-effect control and ±100 the full control effect; nearly all actives have a fitted effect of over 75% in size
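Enzyme 20 nM + cpd, 15 min RT; add b-H3K9 pep 500 nM / SAM 20 uM; 2 h RT; anti-H3K9me1 Ab 0.5 ug/mL + SA donor / anti-rabbit acceptor beads 20 ug/mL each, 10 min; AlphaScreen read.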
ALOX12 inh – inhibitors of human 12S-lipoxygenase ALOX12. P18054. purified 12hLO, xylenol orange hydroperoxide absorbance. Potency, µM (titrated, usually from 108 µM), for the others: top-dose activity change, negative = inhibition, actives largely listed as inhibitors. 580,000 tested, 1.1% active. AID 1671190; further: on the % scale 0 is the no-effect control and ±100 the full control effect
Target sequence (P18054 whole entry, looked up): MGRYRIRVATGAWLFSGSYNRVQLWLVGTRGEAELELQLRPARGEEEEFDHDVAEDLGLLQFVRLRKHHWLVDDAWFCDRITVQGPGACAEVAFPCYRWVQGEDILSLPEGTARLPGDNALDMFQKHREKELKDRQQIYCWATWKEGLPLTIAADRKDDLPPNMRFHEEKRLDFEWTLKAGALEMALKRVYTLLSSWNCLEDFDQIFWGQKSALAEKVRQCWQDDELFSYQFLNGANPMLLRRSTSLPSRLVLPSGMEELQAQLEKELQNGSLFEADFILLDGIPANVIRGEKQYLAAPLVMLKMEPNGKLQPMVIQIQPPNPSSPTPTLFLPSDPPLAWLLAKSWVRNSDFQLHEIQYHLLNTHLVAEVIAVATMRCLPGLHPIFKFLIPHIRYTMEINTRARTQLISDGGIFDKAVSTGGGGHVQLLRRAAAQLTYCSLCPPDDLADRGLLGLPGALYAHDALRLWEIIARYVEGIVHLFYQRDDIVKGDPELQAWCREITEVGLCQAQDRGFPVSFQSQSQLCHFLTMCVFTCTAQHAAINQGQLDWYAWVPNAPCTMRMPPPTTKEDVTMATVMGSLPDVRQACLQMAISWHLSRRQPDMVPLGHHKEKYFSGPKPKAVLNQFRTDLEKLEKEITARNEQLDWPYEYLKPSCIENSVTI
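Purified human 12hLO (150 nM final) in 25 mM Hepes, 0.01% Triton X-100, pH 7.0 was preincubated 15 min at room temperature with compound. Then 40 uM arachidonic acid was added, 30 min. Hydroperoxide was read by Fe-XO absorbance ratio 573/405 nm.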
Glioma ERSR ind – ER stress response induction in glioma | U87-MG GRP78 promoter luciferase reporter, 16 h | Potency, µM, for inactives: at the highest dose activation, usual class: activators | 420,000 tested, 0.02% active; further: series mostly up to about 76 µM; % of control where 0% means no effect; nearly all actives have a fitted effect of over 35% in size
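Stably transfected U87-MG human glioma cells carrying a GRP78-based luminescent sensor were seeded at 1000 cells/well, pin-dosed with compounds and incubated 16 h. Luciferase reagent was then added, and end-point luminescence was read after 10 min at room temperature.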
An asterisk follows results filed as active; [ ] = dose if it differs, or a comment. The call rests on the fitted dose curve; in most records, active means well fitted curve in the direction sought with a large enough effect; inconclusive means small, poorly fitted or top-dose-only effect, or another doubt; inactive means no such curve, though single readings can be large; an effect the other way counts as inactive or inconclusive. Potency means the concentration at half of the fitted maximal effect.

Results for CC(C)(C)Sc1ccc2nn(CC(=O)Nc3ccccc3F)c(=O)n2n1 ?
ALOX12 inh: 8%

How did COc1ccccc1CN1Cc2cc(NC(=O)c3ccc(C#N)cc3)ccc2OC(C)C1=O (stereo not drawn) do in these assays?
ALOX12 inh: 26%

What do the screens show for `Cc1cc(C(=O)C(C)OC(=O)c2cnccn2)c(C)n1-c1ccccc1` (stereo not drawn)?
VDR inhibitor: -10%; G9a inh: 56µM*; ALOX12 inh: -3%; Glioma ERSR ind: -1%

How did Cc1cc(C)cc(NC(=O)CSc2ccc(-c3ccccn3)nn2)c1 do in these assays?
VDR inhibitor: 14%; Sfp inh: -3%; ALOX12 inh: inactive; Glioma ERSR ind: -1%

Results for COc1ccc(C2C(C(C)=O)=C(O)C(=O)N2c2ccccc2)c(OC)c1 (stereo not drawn) ?
ALOX12 inh: -7%

Results for O=C(CSc1nc2ccccc2n1S(=O)(=O)c1ccccc1)N1CCCC1 ?
VDR inhibitor: inconclusive; Sfp inh: 16%; G9a inh: 50µM*; ALOX12 inh: -20%; Glioma ERSR ind: 1%

How did COC(=O)c1ccc(N2CCCCC2)c(NS(=O)(=O)c2ccc(C)cc2)c1 do in these assays?
VDR inhibitor: 2%; Sfp inh: -4%; G9a inh: 5%; ALOX12 inh: 3%[57.4 µM]; Glioma ERSR ind: -1%

What do the screens show for `CC(C)CCNC(=O)c1cc(=O)[nH]c2ccc(S(=O)(=O)Nc3ccc(F)cc3)cc12`?
ALOX12 inh: 7%

What do the screens show for `COC(=O)CNc1ccc2c(c1)OCO2`?
VDR inhibitor: 4%; Sfp inh: -19%; G9a inh: 8.9µM*; ALOX12 inh: -22%; Glioma ERSR ind: 4%

How did O=C(NC(=S)NNC(=O)c1cccs1)c1ccco1 do in these assays?
VDR inhibitor: 6%; Sfp inh: 79µM*; G9a inh: inconclusive; ALOX12 inh: 0%; Glioma ERSR ind: -3%

What do the screens show for `Cc1cc(O)c(C(=O)/C=C/c2ccccc2O)c(=O)o1`?
VDR inhibitor: inconclusive; Sfp inh: -14%; G9a inh: 50µM*; ALOX12 inh: -9%; Glioma ERSR ind: 5%

Results for CC(C)c1ccc2c(c1)CCC1C(C)(CN)CCCC21C (stereo not drawn) ?
VDR inhibitor: 4%; Sfp inh: 11µM*; G9a inh: 26%[59 µM]; ALOX12 inh: inconclusive; Glioma ERSR ind: -11%

Results for Cc1ccc(C(=O)Nc2ccc(C(=O)N/N=C/c3ccncc3)cc2)cc1 ?
Sfp inh: -17%; G9a inh: 32µM*

Results for CCC1(CC)NC(=O)N(Cc2coc(-c3cccc(F)c3)n2)C1=O ?
ALOX12 inh: 0%

Results for COCCn1c(CN2CCN(c3ccc(OC)cc3)CC2)nc2c1c(=O)n(C)c(=O)n2C ?
VDR inhibitor: -4%; Sfp inh: 24%; G9a inh: -13%[59 µM]; ALOX12 inh: -5%; Glioma ERSR ind: -2%

Results for Cc1cc(C)c(OCC(=O)OCCNC(=O)c2cccnc2)c(C)c1 ?
VDR inhibitor: -21%; Sfp inh: 2%; G9a inh: 25µM*; ALOX12 inh: inconclusive; Glioma ERSR ind: -4%

Results for COc1cccc(N=Nc2c(N)[nH][nH]c2=O)c1 ?
VDR inhibitor: -15%; Sfp inh: -11%; G9a inh: 4.5µM*; ALOX12 inh: inconclusive; Glioma ERSR ind: -5%

What do the screens show for `COc1ccccc1C(=O)N1CCC(N2C[C@H](O)C[C@H]2C(=O)NC2CCCCC2)CC1`?
ALOX12 inh: -2%

What do the screens show for `CC(NCc1ccccc1C#N)c1ccccc1F` (stereo not drawn)?
ALOX12 inh: 40µM*

What do the screens show for `Cc1nnc(SCC(=O)NCCc2ccco2)c2nn(-c3ccc(Cl)cc3)c(C)c12`?
ALOX12 inh: 32µM*

How did C=CCOc1cccc(C2/C(=C(/O)c3ccc(Cl)cc3)C(=O)C(=O)N2CCN2CCOCC2)c1 (stereo not drawn) do in these assays?
VDR inhibitor: 23%; Sfp inh: 18%; G9a inh: 18µM*; ALOX12 inh: -27%; Glioma ERSR ind: -6%

What do the screens show for `O=C(CN1C(=O)NC2(CCCCC2)C1=O)Nc1cc(C(F)(F)F)ccc1N1CCOCC1`?
VDR inhibitor: -1%; G9a inh: 50µM*; ALOX12 inh: 1%; Glioma ERSR ind: -2%

What do the screens show for `Cc1cc(NCc2cccnc2)n2ncc(-c3ccccc3)c2n1`?
ALOX12 inh: 23%

Results for CN1CCCN(S(=O)(=O)c2ccc(Cl)cc2)c2ccccc21 ?
ALOX12 inh: -25%

How did Cc1ccc2c(c1)C(=O)C(=O)N2Cc1ccc(OC(C)C)cc1 do in these assays?
VDR inhibitor: inconclusive; G9a inh: inconclusive; ALOX12 inh: -27%; Glioma ERSR ind: inconclusive

What do the screens show for `Cc1cc(C)cc(NC(=O)Cn2nnc(C(=O)NCc3ccc(F)cc3)c2N)c1`?
VDR inhibitor: 20µM*; Sfp inh: -17%; G9a inh: 0%[59 µM]; ALOX12 inh: -5%; Glioma ERSR ind: -3%

How did CCN1CCN(C(=O)/C=C/c2ccc(C)o2)CC1 do in these assays?
VDR inhibitor: -9%; Sfp inh: 40µM*; G9a inh: 10µM*; ALOX12 inh: -31%; Glioma ERSR ind: -3%

Results for C/C(CC(C)(C)c1ccccc1)=N\NC(=O)CC#N ?
ALOX12 inh: 15%

What do the screens show for `CCCCn1c(Br)nc2c(=O)n(C)c(=O)n(C)c21`?
ALOX12 inh: 30%

How did Cc1nc2cc(C(=O)O)ccc2n1-c1ccccc1 do in these assays?
VDR inhibitor: 13%; Sfp inh: 5%; G9a inh: inconclusive; ALOX12 inh: -9%; Glioma ERSR ind: -3%

What do the screens show for `O=C(Cc1cccnc1)N1CCC(N2CC(OCC3CC3)C23CCCCC3)CC1` (stereo not drawn)?
ALOX12 inh: 43%

Results for Cn1c(=O)[nH]c(=O)c2c1nc(NCCCN1CCOCC1)n2Cc1ccc(F)cc1 ?
ALOX12 inh: 14%

How did CCN(C(=O)C(C)S(=O)(=O)Cc1ccccc1Cl)c1ccccc1 (stereo not drawn) do in these assays?
ALOX12 inh: 4%

How did COc1ccc(S(=O)(=O)NCCN2CCOCC2)c2ccccc12 do in these assays?
VDR inhibitor: -10%; Sfp inh: -8%; G9a inh: 28µM*; ALOX12 inh: inconclusive; Glioma ERSR ind: 1%

How did S=C(NC1CCCCC1)NN(c1ccccc1)c1ccccc1 do in these assays?
VDR inhibitor: -3%; Sfp inh: 5%; G9a inh: 8%[59 µM]; ALOX12 inh: 40µM*; Glioma ERSR ind: -2%

Results for CCCc1cc(C(N)=O)c(NC(=O)c2ccoc2C)s1 ?
VDR inhibitor: -5%; Sfp inh: 13µM*; G9a inh: inconclusive; ALOX12 inh: 32µM*; Glioma ERSR ind: -1%
